Laboratory results: PubChem BioAssay (EPA / NIEHS)
Values joined by “and” are separate entries in the source; they are usually repeats but may differ in a detail not shown here. Identical values can stand only once. Records with an inconclusive call do not appear. Active and inactive are the calls of the source. Rule for the calls, unless noted: active = hit-call score of the fitted dose curve at least 0.9, where 1 is the maximum; inactive = score below 0.9.

Tests used:
[1] = read-out: Interleukin-8 (IL8), CXCL8 (gene 3576); experiment: BSK_hDFCGF_IL8: BioMAP Diversity Plus: hDFCGF Assay for Interleukin-8 (IL8) Biomarker Activity (AID 2283058); conditions: primary human foreskin fibroblasts; actives raise or lower the signal
How it was run: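 ELISA read-out of IL-8 from primary human foreskin fibroblast cultures taken 24 h after dosing; values are bidirectional fits relative to DMSO vehicle.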

[2] = BSK_hDFCGF_Proliferation: Cell Proliferation Assessment in the BioMAP Diversity Plus: hDFCGF Assay (AID 2283059); conditions: primary human foreskin fibroblasts;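 note: curves fitted for both rise and fall of signal versus DMSO baseline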
How it was run: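 Primary human foreskin fibroblasts, sub-confluent; […]; 10% TCA fix, 0.1% SRB stain, A560 total protein. Gain/loss fitted bidirectionally vs DMSO control.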

[3] = read-out: TIMP metallopeptidase inhibitor 1 (TIMP1), TIMP1 (gene 7076); experiment: BSK_hDFCGF_TIMP1: BioMAP Diversity Plus: hDFCGF Assay for TIMP metallopeptidase inhibitor 1 (TIMP1) Biomarker Activity (AID 2283062); conditions: primary human foreskin fibroblasts; actives raise or lower the signal
How it was run: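 ELISA readout of TIMP-1 from human dermal foreskin fibroblast cultures 24 h post-dosing. Curves were fitted in both directions against DMSO baseline, with SRB total-protein staining in parallel cultures as a cytotoxicity check.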

[4] = read-out: Monokine induced gamma interferon (MIG), CXCL9 (gene 4283); experiment: BSK_hDFCGF_MIG: BioMAP Diversity Plus: hDFCGF Assay for Monokine induced gamma interferon (MIG) Biomarker Activity (AID 2283063); conditions: primary human foreskin fibroblasts; actives raise or lower the signal
How it was run: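 Fibroblasts (human foreskin, primary) dosed, 24 h, MIG by ELISA; fit bidirectional vs DMSO.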

[5] = read-out: Matrix Metallopeptidase 1 (MMP1), MMP1 (gene 4312); experiment: BSK_hDFCGF_MMP1: BioMAP Diversity Plus: hDFCGF Assay for Matrix Metallopeptidase 1 (MMP1) Biomarker Activity (AID 2283064); conditions: primary human foreskin fibroblasts; actives raise or lower the signal
How it was run: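 Primary human foreskin fibroblasts in the hDFCGF system were dosed with test chemical, and MMP1 was measured by ELISA 24 h later. Values come from bidirectional curve fitting against the DMSO baseline.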

[6] = read-out: Vascular cell adhesion molecule 1 (VCAM1), VCAM1 (gene 7412); experiment: BSK_hDFCGF_VCAM1: BioMAP Diversity Plus: hDFCGF Assay for Vascular cell adhesion molecule 1 (VCAM1) Biomarker Activity (AID 2283065); conditions: primary human foreskin fibroblasts; actives raise or lower the signal;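 for AC50: VCAM-1 protein level quantified by ELISA after 24 h chemical exposure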
How it was run: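 ELISA read-out of VCAM-1 on human skin fibroblasts, 24 h post-dose; gain or loss of signal fitted bidirectionally against DMSO baseline.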

[7] = read-out: Plasminogen activator inhibitor-1 (PAI1), SERPINE1 (gene 5054); experiment: BSK_hDFCGF_PAI1: BioMAP Diversity Plus: hDFCGF Assay for Plasminogen activator inhibitor-1 (PAI1) Biomarker Activity (AID 2283066); conditions: primary human foreskin fibroblasts; actives raise or lower the signal
How it was run: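 Primary dermal fibroblasts (human foreskin), hDFCGF system; compound 24 h; PAI-1 by ELISA; bidirectional fit vs DMSO control.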

[8] = read-out: Intercellular Adhesion Molecule 1 (ICAM1), ICAM1 (gene 3383); experiment: BSK_KF3CT_ICAM1: BioMAP Diversity Plus: KF3CT Assay for Intercellular Adhesion Molecule 1 (ICAM1) Biomarker Activity (AID 2283067); conditions: primary human keratinocytes with fibroblasts; actives raise or lower the signal
How it was run: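 ELISA readout of ICAM-1; KF3CT human skin co-culture (keratinocytes + foreskin fibroblasts), 24 h post-dose; gain/loss fit vs DMSO baseline.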

[9] = read-out: Interferon-gamma inducible Protein 10 (IP10), CXCL10 (gene 3627); experiment: BSK_KF3CT_IP10: BioMAP Diversity Plus: KF3CT Assay for Interferon-gamma inducible Protein 10 (IP10) Biomarker Activity (AID 2283068); conditions: primary human keratinocytes with fibroblasts; actives raise or lower the signal
How it was run: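 In a primary skin co-culture of keratinocytes and fibroblasts, IP-10 is quantified by ELISA at 24 h after dosing. SRB staining of parallel wells monitors overt toxicity. Curves are fitted both directions against DMSO.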

[10] = BSK_KF3CT_SRB: Viability Assessment in the BioMAP Diversity Plus: KF3CT Assay (AID 2283069); conditions: primary human keratinocytes with fibroblasts;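 note: total protein by sulforhodamine B staining as a cytotoxicity measure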
How it was run: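 Human primary keratinocyte plus foreskin fibroblast co-culture exposed to chemicals for 24 h. Total protein measured by 0.1% sulforhodamine B staining after 10% TCA fixation, read at 560 nm; bidirectional fitting versus DMSO baseline.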

[11] = read-out: C-C motif chemokine 2 (Homo sapiens) (UniProt P13500); experiment: BSK_KF3CT_MCP1: BioMAP Diversity Plus: KF3CT Assay for Monocyte Chemoattractant Protein 1 (MCP1/CCL2) Biomarker Activity (AID 2283073); conditions: primary human keratinocytes with fibroblasts; actives raise or lower the signal
How it was run: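 KF3CT skin co-culture (keratinocytes/foreskin fibroblasts), 24 h post-dose; MCP-1 by ELISA; gain/loss of signal fit bidirectionally vs DMSO baseline.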

[12] = read-out: urokinase plasminogen activator (uPA), PLAU (gene 5328); experiment: BSK_KF3CT_uPA: BioMAP Diversity Plus: KF3CT Assay for urokinase plasminogen activator (uPA) Biomarker Activity (AID 2283075); conditions: primary human keratinocytes with fibroblasts; actives raise or lower the signal
How it was run: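 Human keratinocyte plus foreskin fibroblast primary co-culture exposed to chemical for 24 h. uPA levels were quantified by ELISA, and activity was fitted bidirectionally against a DMSO negative-control baseline.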

CD40, CD40 (gene 958) = experiment: BSK_LPS_CD40: BioMAP Diversity Plus: LPS Assay for CD40 Biomarker Activity (AID 2283076); conditions: primary human HUVEC with PBMC; actives raise or lower the signal
How it was run: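 ELISA readout of CD40 in HUVEC/PBMC co-culture (BSK_LPS system), 24 h post-dosing; bidirectional curve fit, DMSO baseline; parallel SRB total-protein staining for cytotoxicity.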

[13] = BSK_LPS_SRB: Viability Assessment in the BioMAP Diversity Plus: LPS Assay (AID 2283079); conditions: primary human HUVEC with PBMC;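 note: total protein by sulforhodamine B absorbance as a cytotoxicity measure; measured one day after compound addition; fitted in both directions against DMSO so loss or gain of signal counts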
How it was run: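 HUVEC + PBMC co-culture, LPS-stimulated; compound 24 h. 10% TCA fix, 0.1% SRB stain, A560. Bidirectional fit vs DMSO.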

[14] = read-out: Macrophage colony-stimulating factor (MCSF), CSF1 (gene 1435); experiment: BSK_LPS_MCSF: BioMAP Diversity Plus: LPS Assay for Macrophage colony-stimulating factor (MCSF) Biomarker Activity (AID 2283083); conditions: primary human HUVEC with PBMC; actives raise or lower the signal
How it was run: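 HUVEC + PBMC co-culture (human primary), 24 h post-dose; M-CSF by ELISA; gain/loss of signal fitted bidirectionally vs DMSO baseline.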

[15] = read-out: Tissue Factor, F3 (gene 2152); experiment: BSK_LPS_TissueFactor: BioMAP Diversity Plus: LPS Assay for Tissue Factor Biomarker Activity (AID 2283084); conditions: primary human HUVEC with PBMC; actives raise or lower the signal
How it was run: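 HUVEC/PBMC co-culture, LPS-activated; CD142 ELISA read 24 h post-dose; bidirectional curve fit vs DMSO negative control.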

[16] = read-out: Vascular cell adhesion molecule 1 (VCAM1), VCAM1 (gene 7412); experiment: BSK_LPS_VCAM1: BioMAP Diversity Plus: LPS Assay for Vascular cell adhesion molecule 1 (VCAM1) Biomarker Activity (AID 2283086); conditions: primary human HUVEC with PBMC; actives raise or lower the signal
How it was run: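 HUVEC + PBMC co-culture, LPS system; compound 24 h; VCAM-1 by ELISA; bidirectional fit vs DMSO control; parallel SRB (0.1%, TCA-fixed, 560 nm) for cytotoxicity.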

[17] = read-out: Interleukin-8 (IL8), CXCL8 (gene 3576); experiment: BSK_SAg_IL8: BioMAP Diversity Plus: SAg Assay for Interleukin-8 (IL8) Biomarker Activity (AID 2283094); conditions: primary human HUVEC with PBMC; actives raise or lower the signal
How it was run: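 ELISA read-out of IL-8 in a primary human vascular co-culture (umbilical vein endothelium plus PBMC), taken 24 h after compound addition. Values derive from bidirectional fits against DMSO negative controls.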

[18] = BSK_SAg_SRB: Viability Assessment in the BioMAP Diversity Plus: SAg Assay (AID 2283096); conditions: primary human HUVEC with PBMC;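 note: cells read one day after compound addition; hits may be either gain or loss of signal compared with DMSO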
How it was run: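 Endothelial/PBMC primary human co-culture; compound 24 h; fix 10% TCA, stain 0.1% SRB, A560; protein content as cytotoxicity proxy; bidirectional curve fit, DMSO = baseline.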

[19] = target: Peroxisome proliferator-activated receptor gamma (Homo sapiens) (UniProt P37231); experiment: OT_PPARg_PPARgSRC1_0480: Odyssey Thera (OT) 8-hour Protein-Complementation Assay for Peroxisome Proliferator-activated Receptor Gamma / SRC-1 Co-activator (AID 2283387; active = hit-call score of the fitted dose curve at least 0.9, where 1 is the maximum;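 note: nuclear to cytoplasmic split Venus YFP fluorescence ratio reporting PPARg SRC-1 interaction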)
How it was run: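 HEK293T transiently transfected with PPARg and SRC-1 fused to Venus YFP fragments, compounds 8 h at 37C. Fixed, Draq5-stained cells imaged; nuclear/cytoplasmic 488 nm fluorescence ratio over at least 350 cells per image; gain fitted versus DMSO.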

Measured: AC50

Chain of Peroxisome proliferator-activated receptor gamma (Homo sapiens) (P37231 whole entry, looked up, the tested form may be a part): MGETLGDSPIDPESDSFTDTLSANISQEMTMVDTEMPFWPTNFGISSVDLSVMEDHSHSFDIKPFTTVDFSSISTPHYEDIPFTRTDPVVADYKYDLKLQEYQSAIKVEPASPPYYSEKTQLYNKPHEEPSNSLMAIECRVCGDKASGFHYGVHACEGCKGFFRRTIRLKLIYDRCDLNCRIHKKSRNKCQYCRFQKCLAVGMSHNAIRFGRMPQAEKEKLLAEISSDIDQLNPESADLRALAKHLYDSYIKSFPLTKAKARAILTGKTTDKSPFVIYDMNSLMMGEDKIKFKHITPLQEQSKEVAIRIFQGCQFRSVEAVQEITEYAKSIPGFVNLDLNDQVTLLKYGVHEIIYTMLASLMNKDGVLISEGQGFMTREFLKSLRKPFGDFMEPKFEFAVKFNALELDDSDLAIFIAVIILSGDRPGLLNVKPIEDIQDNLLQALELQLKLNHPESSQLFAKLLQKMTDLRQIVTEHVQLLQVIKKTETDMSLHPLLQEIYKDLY

CC1(C)[C@H](C(=O)O[C@H](C#N)c2cccc(Oc3ccccc3)c2)[C@@H]1C=C(Br)Br
inactive: [1] | [2] | [3] | [4] | [5] | [6] | [7] | [8] | [9] | [10] | [11] | [12] | CD40, CD40 (gene 958) | [13] | [14] | [15] | [16] | [17] | [18] | [19]

O=c1c2ccccc2c(=O)c2c1cc(Cl)c1[nH]c3c([nH]c12)c(Cl)cc1c(=O)c2ccccc2c(=O)c13
active: [6] 14.4 µM
inactive: [1] | [2] | [3] | [4] | [5] | [7] | [8] | [9] | [10] | [11] | [12] | CD40, CD40 (gene 958) | [13] | [14] | [15] | [16] | [17] | [18]

Oc1ccc(C2(c3ccc(O)cc3)c3ccccc3-c3ccccc32)cc1
active: [1] 6.24 µM and 5.65 µM | [2] 1.12 µM and 927 nM | [3] 1.47 µM and 1.56 µM | [4] 3.38 µM and 2.61 µM | [5] 3.97 µM and 2.03 µM | [6] 1.61 µM and 1.41 µM | [7] 728 nM and 803 nM | [8] 11.9 µM and 10.4 µM | [9] 6.03 µM and 7.32 µM | [10] 5.12 µM and 5.08 µM | [11] 5.75 µM and 6.7 µM | [12] 8.33 µM and 9.87 µM | CD40, CD40 (gene 958) 12.1 µM and 10.1 µM | [13] 13.7 µM and 14.4 µM | [14] 33.9 µM and 33.6 µM | [15] 32 µM and 29.5 µM | [16] 15.9 µM and 22 µM | [17] 8.55 µM and 9.2 µM | [18] 15.9 µM and 15.6 µM

Oc1cc(Cl)ccc1Cl
inactive: [1] | [2] | [3] | [4] | [5] | [6] | [7] | [8] | [9] | [10] | [11] | [12] | CD40, CD40 (gene 958) | [13] | [14] | [15] | [16] | [17] | [18] | [19]

CCc1cc(C)cc(CC)c1-c1c(OC(=O)C(C)(C)C)n2n(c1=O)CCOCC2
inactive: [1] | [3] | [4] | [5] | [6] | [8] | [9] | [10] | [11] | [12] | CD40, CD40 (gene 958) | [13] | [14] | [15] | [17] | [18]
active: [2] 25.2 µM | [7] 3.97 µM | [16] 3.97 µM
